Hit rate of the full screen: of about 310,000 compounds, about 14,000 (4.5%) showed an effect of 50% or more. The effect is printed as a negative number. The list comes from a sample in which strong results are over-represented; it also holds similar structures and randomly drawn compounds.
The compounds below were run against human ether-à-go-go-related gene (hERG) potassium channel (human, UniProt Q12809) (assay: primary screen, population patch clamp on CHO cells stably expressing hERG; higher = less effect of the substance).
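Also: peak tail current of the secondary pulse compared with the same well before compound.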

human ether-à-go-go-related gene (hERG) potassium channel, sequence (Q12809 whole entry, looked up): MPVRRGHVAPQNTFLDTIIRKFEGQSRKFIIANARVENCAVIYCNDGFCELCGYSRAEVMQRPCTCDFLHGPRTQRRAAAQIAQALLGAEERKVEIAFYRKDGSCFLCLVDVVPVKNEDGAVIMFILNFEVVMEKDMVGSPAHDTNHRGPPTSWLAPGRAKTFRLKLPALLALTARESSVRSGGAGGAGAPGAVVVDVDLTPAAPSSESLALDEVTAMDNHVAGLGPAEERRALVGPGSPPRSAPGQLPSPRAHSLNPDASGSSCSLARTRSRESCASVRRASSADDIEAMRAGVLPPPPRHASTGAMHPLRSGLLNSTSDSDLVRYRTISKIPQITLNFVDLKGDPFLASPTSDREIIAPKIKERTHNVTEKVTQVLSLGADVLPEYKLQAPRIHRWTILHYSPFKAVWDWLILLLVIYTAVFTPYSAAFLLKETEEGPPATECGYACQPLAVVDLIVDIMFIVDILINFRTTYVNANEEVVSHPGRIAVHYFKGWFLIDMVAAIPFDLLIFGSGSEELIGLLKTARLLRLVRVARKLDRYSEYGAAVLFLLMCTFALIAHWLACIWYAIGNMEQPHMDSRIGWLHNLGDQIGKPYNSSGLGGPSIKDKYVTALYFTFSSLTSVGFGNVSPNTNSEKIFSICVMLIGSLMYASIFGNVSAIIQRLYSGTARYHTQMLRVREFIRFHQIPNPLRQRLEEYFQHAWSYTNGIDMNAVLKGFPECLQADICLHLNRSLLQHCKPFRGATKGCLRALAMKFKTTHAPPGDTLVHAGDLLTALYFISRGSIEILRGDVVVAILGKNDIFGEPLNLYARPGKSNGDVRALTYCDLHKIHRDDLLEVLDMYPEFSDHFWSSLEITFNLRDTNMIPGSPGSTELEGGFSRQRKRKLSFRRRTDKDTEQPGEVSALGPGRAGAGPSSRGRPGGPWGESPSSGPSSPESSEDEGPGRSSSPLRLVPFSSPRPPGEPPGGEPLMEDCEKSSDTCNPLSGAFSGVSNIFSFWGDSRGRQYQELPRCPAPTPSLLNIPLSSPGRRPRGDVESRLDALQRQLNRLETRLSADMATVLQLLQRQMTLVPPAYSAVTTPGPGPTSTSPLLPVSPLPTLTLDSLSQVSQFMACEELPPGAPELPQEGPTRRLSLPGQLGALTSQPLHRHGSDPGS

How did the “hERG current change (%, negative = inhibition) at 10uM” value turn out when `CC1=C(C(=O)N2CCN(C(=O)c3ccco3)CC2)C2(CCC(C)CC2)OC1=O` (centres unmarked) was run?
The value was -63.8%.

How did the “hERG current change (%, negative = inhibition) at 10uM” value turn out when `N#Cc1ccccc1OCCCNC1CCCC1.O=C(O)C(=O)O` was run?
The value was -11.5%.

For `Cc1ccc2c(c1)c1nc3ccccc3nc1n2CCN1CCOCC1`, which “hERG current change (%, negative = inhibition) at 10uM” value is on record?
Its value is -62.8%.

`CCC1Nc2ncnc(N3CCN(c4ccccc4)CC3)c2N(Cc2ccc(Cl)cc2)C1=O.O=C(O)C(F)(F)F` (centres unmarked) was tested. Which “hERG current change (%, negative = inhibition) at 10uM” value did it give?
The value was -17.4%.

Which “hERG current change (%, negative = inhibition) at 10uM” value does the source give for `O=C(NNC(=O)c1ccc(S(=O)(=O)N2CCOCC2)cc1)c1ccccc1` here?
Its value is 17.5%.

With `COC(=O)c1ccc(NC(=O)c2ccc3nsnc3c2)cc1` as the compound, how does the “hERG current change (%, negative = inhibition) at 10uM” value read?
The value was 4.15%.

With `COc1ccccc1CCNC(=O)CNC(=O)Cc1cccc2ccccc12` as the compound, how does the “hERG current change (%, negative = inhibition) at 10uM” value read?
The value was -1.6%.

`Cc1cc(N2CCN(S(=O)(=O)c3ccccc3)CC2)c2ccccc2n1` was tested. Which “hERG current change (%, negative = inhibition) at 10uM” value did it give?
The value was -73.3%.

Which “hERG current change (%, negative = inhibition) at 10uM” value does the source give for `FC(F)(F)c1ccc2c(c1)nnn2C1CCN(Cc2nnnn2Cc2ccccc2)CC1` here?
Its value is -50.9%.

With `CCN1CCN(CCCNC(=O)c2cc3sccc3n2CC)CC1` as the compound, how does the “hERG current change (%, negative = inhibition) at 10uM” value read?
Its value is -40.8%.

With `Cc1nn(-c2ccccc2)c(N2CCCCC2)c1/C=N/NC(=O)c1ccncc1` as the compound, how does the “hERG current change (%, negative = inhibition) at 10uM” value read?
The value was 7.3%.

For `COC(=O)c1cccc(NC(=O)c2ccc(OC)c(Cl)c2)c1`, which “hERG current change (%, negative = inhibition) at 10uM” value is on record?
Its value is -65.3%.

Which “hERG current change (%, negative = inhibition) at 10uM” value does the source give for `Cc1ccc(/C=C/C(=O)NCC2COc3ccccc3O2)o1` (centres unmarked) here?
Its value is -18.2%.

For `CCN(c1ccccc1)S(=O)(=O)c1ccc(Cl)c(C(=O)N(CC2CCCO2)C2CCS(=O)(=O)C2)c1` (centres unmarked), which “hERG current change (%, negative = inhibition) at 10uM” value is on record?
Its value is -5.04%.

How did the “hERG current change (%, negative = inhibition) at 10uM” value turn out when `CC(c1nc2ccccc2n1Cc1ccccc1)N1CCCCC1` (centres unmarked) was run?
Its value is -65%.

Which “hERG current change (%, negative = inhibition) at 10uM” value does the source give for `C/C(=C\c1ccc(Br)cc1)C(=O)c1c(C)cc(C)[nH]c1=O` here?
Its value is 8%.

For `COC(=O)[C@@H](NC(=O)NC1CCCc2ccccc21)C(C)C` (some centres unmarked), which “hERG current change (%, negative = inhibition) at 10uM” value is on record?
The value was 9.47%.

Which “hERG current change (%, negative = inhibition) at 10uM” value does the source give for `CCCCN(CC(=O)NC(C)(C)C)C(=O)C(=O)Nc1ccc2c(c1)OCCO2` here?
Its value is -0.704%.

For `COc1cccc(CNC(=O)CCC2CCCN(C(=O)c3ccc(OC)c(F)c3)C2)c1` (centres unmarked), which “hERG current change (%, negative = inhibition) at 10uM” value is on record?
Its value is -9.79%.

For `CCOc1ccc(NC(=O)c2ccc(-n3cccn3)nc2)cc1`, which “hERG current change (%, negative = inhibition) at 10uM” value is on record?
The value was 18.7%.

How did the “hERG current change (%, negative = inhibition) at 10uM” value turn out when `COc1ccc(N/C(C)=C2/C(=O)C(=O)N(CCO)C2c2ccc([N+](=O)[O-])cc2)cc1` (centres unmarked) was run?
The value was -67.3%.

Which “hERG current change (%, negative = inhibition) at 10uM” value does the source give for `O=C(NC1CCCC1)C1CCN(C(=O)c2cccc(Cl)c2)CC1` here?
The value was -6.41%.

How did the “hERG current change (%, negative = inhibition) at 10uM” value turn out when `C/C(=N\Nc1ccc(Cl)cc1)c1c(O)cc(C)oc1=O` was run?
Its value is 15.3%.

For `Cc1cc(OC(=O)c2ccccc2Cl)ccc1N1C(=O)CCC1=O`, which “hERG current change (%, negative = inhibition) at 10uM” value is on record?
The value was -1.98%.

With `CC1CCCN(c2nc(-c3cccnc3)nc3scc(-c4ccccc4)c23)C1` (centres unmarked) as the compound, how does the “hERG current change (%, negative = inhibition) at 10uM” value read?
Its value is 11.6%.

`Cc1ccc(CSCC(=O)N2CCN(c3ccccc3)CC2)cc1` was tested. Which “hERG current change (%, negative = inhibition) at 10uM” value did it give?
Its value is -9.06%.

For `NNc1nc(-c2ccccc2)c2cc(Cl)ccc2n1`, which “hERG current change (%, negative = inhibition) at 10uM” value is on record?
The value was -11.3%.

How did the “hERG current change (%, negative = inhibition) at 10uM” value turn out when `O=C(CN1CCSCC1)N/N=C/c1ccc(F)cc1F` was run?
Its value is -6.43%.

Which “hERG current change (%, negative = inhibition) at 10uM” value does the source give for `OCC#CC[N+]1(CC#Cc2ccccc2)CCCC1.[Br-]` here?
The value was 14.5%.

With `FC(F)(F)c1cc(-c2ccc(Cl)cc2)nc(NCc2cccnc2)n1` as the compound, how does the “hERG current change (%, negative = inhibition) at 10uM” value read?
The value was 3.07%.

With `COc1ccccc1NC(=O)/C(=C\c1cccnc1)NC(=O)c1ccccc1` as the compound, how does the “hERG current change (%, negative = inhibition) at 10uM” value read?
Its value is -65.5%.

With `CCN(CC)C(=O)Cn1cc(C(=O)C(=O)N2CCN(c3ccc([N+](=O)[O-])cc3)CC2)c2ccccc21` as the compound, how does the “hERG current change (%, negative = inhibition) at 10uM” value read?
Its value is -65.8%.

With `Cc1cccc(COc2coc(CN3CCN(C(=O)c4ccco4)CC3)cc2=O)c1` as the compound, how does the “hERG current change (%, negative = inhibition) at 10uM” value read?
Its value is -50.7%.

For `Cc1ccc(CN2CCC(CNS(=O)(=O)c3ccc(-c4ccc(=O)[nH]n4)s3)CC2)cc1`, which “hERG current change (%, negative = inhibition) at 10uM” value is on record?
The value was -60.6%.

With `COc1ccc(C(=O)C2CCCN(Cc3cc(Cl)ccc3O)C2)c(OC)c1` (centres unmarked) as the compound, how does the “hERG current change (%, negative = inhibition) at 10uM” value read?
The value was -26.8%.

How did the “hERG current change (%, negative = inhibition) at 10uM” value turn out when `N#Cc1nc(Cc2ccccc2)oc1N1CCC(Cc2ccccc2)CC1` was run?
The value was 24.5%.

How did the “hERG current change (%, negative = inhibition) at 10uM” value turn out when `O=C(/C=C/c1ccc(F)cc1)NCCNC(=O)/C=C/c1ccc(F)cc1` was run?
Its value is 35.7%.

`Br.COc1ccc(C(=O)CN2CCCCC2)cc1` was tested. Which “hERG current change (%, negative = inhibition) at 10uM” value did it give?
The value was 7.07%.

Which “hERG current change (%, negative = inhibition) at 10uM” value does the source give for `CC(C)NCc1cccc([N+](=O)[O-])c1.O=C(O)C(=O)O` here?
Its value is 3.39%.

`CC1(C)Cc2sc3c(=O)[nH]c(=S)[nH]c3c2CO1` was tested. Which “hERG current change (%, negative = inhibition) at 10uM” value did it give?
The value was 16.6%.

With `COC(=O)c1ccc2c(=O)n(CCCCCC(=O)NCc3ccc4c(c3)OCO4)c(=O)[nH]c2c1` as the compound, how does the “hERG current change (%, negative = inhibition) at 10uM” value read?
The value was -31.7%.

With `c1ccc(-c2nc3ccccc3s2)nc1` as the compound, how does the “hERG current change (%, negative = inhibition) at 10uM” value read?
Its value is 4.67%.

How did the “hERG current change (%, negative = inhibition) at 10uM” value turn out when `Cc1cccc(-c2nc(CSCC(=O)N3CCN(c4ccccn4)CC3)c(C)o2)c1` was run?
Its value is -41.2%.

For `O=C(C1=C[C@H](c2csc3ccccc23)C[C@H](OCc2ccc(CO)cc2)O1)N1CCN(Cc2ccc3c(c2)OCO3)CC1`, which “hERG current change (%, negative = inhibition) at 10uM” value is on record?
Its value is 12.4%.

Reference: PMC4336329 (PLoS ONE, 2015)
